Results on 15 molecules are retold here after ChEMBL document CHEMBL5308504, “Tm Shift (DSF) assay results for EUbOPEN Chemogenomics Library” (2023).

Each structure is given as a SMILES string. Several values for one entry are separate records, joined by “and”; a condition that tells them apart may be missing. Equal entries are not always repeated.

The target in this assay is Cyclin-dependent kinase 2 (Homo sapiens) (UniProt P24941). To be noted: Compound concentration 20.0 uM, Protein concentration 2.0 uM, Result type QC Liability.
The ΔTm is the shift of the melting midpoint relative to a reference. As to `Cc1cc(CN)cc(C)c1-c1ncn(C)c1-c1ccnc2cc(F)ccc12`, the ΔTm worked out at 0.32 °C.

As for `CN1CCN(c2ccc(/C=C(\C#N)c3ccccc3Br)cc2)CC1`, the ΔTm stood at 0.19 °C.

For the molecule `N#C/C(=C\c1ccc(O)c(O)c1)C(=O)OCCc1cccs1`, the ΔTm was 1.1 °C.

For the molecule `C[C@@H]1CC(=O)N(C2CC2)N=C1c1ccc(NC(=O)N2Cc3ccncc3C2)cc1`, the shift in melting temperature (ΔTm) came to 0.35 °C.

`CC(C)N(C(=O)C1CCOCC1)c1cc(F)c(Oc2ncc(Cn3nccn3)cc2C(F)(F)F)cc1C(=O)O`: the shift in melting temperature (ΔTm) turned out to be 0.2 °C.

Consider `CCOC(=O)N1CCC(CN(Cc2ccc(Cl)cc2)Cc2ccc([N+](=O)[O-])s2)C1` (stereo not given), for which the ΔTm is 0.83 °C.

Turning to `CNC(=O)c1c[nH]c2ccc(Nc3nccc(-c4ccccn4)n3)cc12`, the ΔTm was 1.28 °C.

Take `CC(=O)c1c(C)c2cnc(Nc3ccc(N4CCNCC4)cn3)nc2n(C2CCCC2)c1=O`: the ΔTm is 1.06 °C and 0.93 °C.

As for `O=C(CCCN1CCC(O)(c2ccc(Cl)cc2)CC1)c1ccc(F)cc1`, the ΔTm is 0.82 °C.

Consider `Cc1csc(S(=O)(=O)N(CC(C)C)c2cc3c(cc2OCc2ccc(C(=O)O)cc2)CCC3)n1`, for which the thermal shift (ΔTm) is -0.15 °C.

Turning to `Cc1c(-c2c(F)cc(C(N)=O)c3[nH]c4c(c23)CC[C@H](C(C)(C)O)C4)cccc1-n1c(=O)c2cccc(F)c2n(C)c1=O`, the ΔTm amounted to 0.48 °C.

In the case of `COc1ccc(CSc2nnc(-c3ccc4ncsc4c3)o2)cc1C(F)(F)F`, the ΔTm was 0.54 °C.

With `COc1cc(N2CCN(C)CC2)ccc1Nc1ncc2c(n1)N(C)c1ccccc1C(=O)N2CC(F)(F)F`, the thermal shift (ΔTm) was -0.65 °C.

Consider `COCc1nc2cnc3cc(-c4c(C)noc4C)c(OC[C@H]4CCNC4)cc3c2n1[C@H](C)c1ccccc1`, for which the thermal shift (ΔTm) was found to be 0.87 °C.

For `CCCCC(C)(O)C/C=C/[C@H]1[C@H](O)CC(=O)[C@@H]1CCCCCCC(=O)O` (stereo not given in full), the ΔTm worked out at 0.57 °C.
